Experimental data as given in the supplement of paper PMC11219838.
A number with no mark means an inactive call.

Tested on: Caenorhabditis elegans L1 (N2)
Assay: survival and reproduction score of C. elegans L1 (0: 0-10 living worms, 1: 11-20, 2: 21-50, 3: >50, 4: overgrown) (score 0-4); higher = more worms, less nematicidal, active = 1 or less; extreme values may be limits of the assay
Conditions: 60 µM; 6 days; temperature: 20 °C
In short: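 Worm survival and reproduction were recorded as an ordinal score of living worms per well, read under a dissection microscope. Each 96-well well held about 20 synchronized C. elegans N2 L1s with E. coli HB101 in liquid NGM and compound at 60 µM final (0.6% v/v DMSO), sealed and shaken at 200 rpm, 20 °C, for 6 days. Scores ranged from 0 (0–10 worms) to 4 (overgrown, starved) and were the mean of two biological replicates.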

Row | SMILES | survival and reproduction score
1 | COc1ccccc1-c1noc(-c2ccccc2C)n1 | 4
2 | Fc1ccc(-c2nc(-c3cccc(C(F)(F)F)c3)no2)cc1 | 4
3 | COc1ccc(-c2nnc(SCC(=O)N(C)c3ccccc3)o2)cc1 | 4
4 | O=C(CSc1nnc(-c2ccc(Cl)cc2Cl)o1)Nc1ccccn1 | 4
5 | O=C(CSc1nnc(-c2ccco2)o1)NC1CCCCC1 | 4
6 | Clc1ccc(OCc2nc(-c3ccccc3)no2)c(Cl)c1 | 0 (active)
7 | Cc1ccc(-c2nnc(SCC(=O)NCc3ccccc3)o2)cc1 | 4
8 | COc1ccccc1NC(=O)c1ccccc1-c1nc(-c2ccc(Cl)cc2)no1 | 4
9 | Cc1ccccc1-c1nc(-c2ccccc2Cl)no1 | 0 (active)
10 | CCOc1cc(-c2nc(-c3ccccc3OC)no2)cc(OCC)c1OCC | 4
11 | COc1ccc(NC(=O)CSc2nnc(-c3ccc(Br)cc3)o2)cc1 | 4
12 | COc1ccc(-c2noc(-c3ccc(C)cc3Cl)n2)cc1 | 4
13 | Cc1cccc(-c2noc(-c3ccccc3Cl)n2)c1 | 4
14 | COc1ccc(-c2noc(-c3ccc(Br)cc3)n2)cc1 | 0 (active)
15 | Clc1ccccc1-c1noc(COc2ccc(Br)cc2)n1 | 4
16 | N#Cc1ccc(OCc2nc(-c3cccs3)no2)cc1 | 4
17 | Brc1ccccc1-c1nc(-c2ccncc2)no1 | 0 (active)
18 | Cc1ccc(OCc2nc(-c3ccncc3)no2)cc1C | 4
19 | O=C(CSc1nnc(-c2ccc(Br)cc2)o1)OCc1ccccc1 | 4
20 | Brc1ccc(-c2noc(COc3ccccc3)n2)cc1 | 4
21 | COc1cccc(OCc2nc(-c3cccc(C)c3)no2)c1 | 4
22 | COc1ccc(Cl)cc1NC(=O)CSc1nnc(-c2ccncc2)o1 | 4
23 | CN(C)C(=O)c1ccccc1-c1nc(-c2ccccc2Cl)no1 | 4
24 | Cc1cc(OCc2nc(-c3ccncc3)no2)ccc1Cl | 4
25 | Cc1ccc(-c2noc(COc3ccc(C)cc3C)n2)cc1 | 4
26 | O=C(Nc1ccc(-c2noc(-c3ccc(Cl)cc3)n2)cc1)c1ccco1 | 0 (active)

Row | SMILES | survival and reproduction score
27 | Cc1ccc(OCc2nc(-c3cccnc3)no2)cc1C | 4
28 | COc1cccc(-c2noc(COc3cc(C)cc(C)c3)n2)c1 | 4
29 | CC(=O)Nc1ccc(-c2nnc(SCc3ccccc3)o2)cc1 | 4
30 | COc1cccc(-c2nc(-c3ccc(C)cc3)no2)c1 | 0 (active)
31 | CCCOc1ccc(-c2ccc(-c3nc(-c4ccccn4)no3)cc2)cc1 | 4
32 | O=C(CSc1nnc(-c2ccccc2)o1)NC1CC2CCC1C2 (stereo unspecified) | 4
33 | CCCCc1nc(-c2ccc(-c3ccc(C)cc3)nc2OC)no1 | 4
34 | CC(C)Oc1ccc(-c2nc(-c3ccccn3)no2)cc1 | 0 (active)
35 | COc1ccccc1-c1nnc(SCc2ccccc2C)o1 | 4
36 | Cc1ccc(-c2nnc(SCc3ccccc3Cl)o2)cc1 | 4
37 | Cc1ccccc1OCc1nc(-c2cccs2)no1 | 1 (active)
38 | c1ccc(CSc2nnc(-c3ccccc3)o2)cc1 | 0 (active)
39 | Clc1ccccc1-c1noc(-c2ccccc2Cl)n1 | 2
40 | Cc1cc(OC(C)c2nc(-c3ccccn3)no2)ccc1Cl (stereo unspecified) | 2
41 | Cc1cc(OCc2nc(-c3ccccc3)no2)ccc1Br | 4
42 | Cc1ccc(-c2nnc(SCc3ccccc3C)o2)cc1 | 4
43 | CCOc1ccccc1NC(=O)CSc1nnc(-c2ccccc2)o1 | 4
44 | Cc1ccccc1-c1noc(-c2cccc(Br)c2)n1 | 4
45 | CCc1ccc(OCc2nc(-c3cccnc3)no2)cc1 | 4
46 | COc1ccc(-c2nnc(SCC(=O)c3ccccc3)o2)cc1 | 4
47 | CCCCSc1nnc(-c2ccc(Br)cc2)o1 | 0 (active)
48 | O=C(c1ccccc1-c1nc(-c2ccc(Cl)cc2)no1)N1CCCCC1 | 4
49 | Cc1ccc(NC(=O)CSc2nnc(-c3ccccc3)o2)cc1F | 4
50 | COc1nc(C)ccc1-c1noc(-c2ccc(Cl)cc2)n1 | 4
51 | O=C(CSc1nnc(-c2ccccc2)o1)N1CCc2ccccc21 | 4
52 | COc1cccc(CSc2nnc(-c3ccco3)n2C)c1 | 2

Row | SMILES | survival and reproduction score
53 | C(=C\c1ccccc1)/CSc1nnc(-c2ccncc2)o1 | 4
54 | O=C(Nc1ccc(-c2noc(-c3ccc(F)cc3)n2)cc1)c1ccc(Br)o1 | 1 (active)
55 | Cc1cc(Cl)ccc1OCc1nc(-c2ccncc2)no1 | 0.5 (active)
56 | Cc1cccc(OCc2nc(-c3ccc(-n4cccc4)cc3)no2)c1 | 4
57 | CC(Oc1ccccc1)c1nc(-c2cccnc2)no1 (stereo unspecified) | 4
58 | CCOc1ccccc1-c1nc(-c2ccc(NC(=O)c3ccncc3)cc2)no1 | 4
59 | Cc1ccc(-c2nnc(SCC(=O)Nc3c(C)cc(C)cc3C)o2)cc1 | 4
60 | O=C(Nc1ccc(-c2noc(COc3ccccc3)n2)cc1)c1ccc(F)cc1 | 1 (active)
61 | Fc1ccc(-c2nc(-c3ccc(Cl)cc3)no2)cc1 | 4
62 | Cc1cc(OCc2nc(-c3cccnc3)no2)c(C)c(C)c1Br | 4
63 | CC(C)(C)C(=O)CSc1nnc(-c2ccc(Cl)cc2Cl)o1 | 4
64 | Fc1cccc(Cl)c1CSc1nnc(-c2ccccc2)o1 | 4
65 | Cc1cccc(OC(C)c2nc(-c3cccnc3)no2)c1 (stereo unspecified) | 4
66 | CN(C(=O)CSc1nnc(-c2ccccc2)o1)c1ccccc1 | 4
67 | O=C(CSc1nnc(-c2ccccc2)o1)Nc1ccc(F)cc1F | 4
68 | COC(=O)CSc1nnc(-c2ccc(C(C)(C)C)cc2)o1 | 3.5
69 | O=C(CSc1nnc(-c2ccc(Cl)cc2)o1)Nc1ccccc1C(F)(F)F | 4
70 | Brc1ccc(-c2nnc(SCc3ccccc3)o2)cc1 | 4
71 | CCc1ccc(OCc2nc(-c3ccc(Cl)cc3)no2)cc1 | 4
72 | COc1ccccc1-c1nnc(SCc2ccc(F)cc2)o1 | 4
73 | CC1CCN(C(=O)CSc2nnc(-c3cc4ccccc4o3)o2)CC1 | 4
74 | O=C(CSc1nnc(-c2cccc(Cl)c2)o1)Nc1ccccc1 | 4
75 | COc1ccc(-c2nc(-c3ccc(Cl)cc3)no2)cc1 | 4
76 | CCc1nc(-c2ccc(-c3ccccc3)nc2OC)no1 | 4
